In the supplement of paper PMC10849652:
Of roughly 8,800 targets only a part is listed; those with a hit were picked by preference. About 0.5% of all pairs of compound and target were hits.

Each target was assayed with CNc1nc(-c2ccc3c(N)n[nH]c3c2)cc(N2C[C@@H](C(=O)NC3CCCCC3)CC[C@H]2C)n1 (assay: log2 fold change, soluble protein after heating vs DMSO (PISA); higher = thermal stabilisation; K562 lysate, 10 uM; active = over 0.2 and 3.5 SD of the protein, either way, in both replicates (recomputed)).
Procedure, shortened: (§1)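 Dounce homogenisation of K562 pellets in PBS pH 7.4 with 1 mM MgCl2 produced a crude extract, used at 1 mg/mL protein. Exposure to 10 μM compound lasted 30 min, and aliquots were then heated for 3 min across 48°C-58°C, pooled and brought to 0.5% NP-40 at 4°C. The supernatant after 21,000xg for 90 min was quantified by TMTpro 16plex LC-MS/MS with channel sums equalised. Duplicate values are given as log-two fold change in thermal stability relative to solvent controls.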

UniProt Q86U90, sequence (Q86U90 whole entry, looked up): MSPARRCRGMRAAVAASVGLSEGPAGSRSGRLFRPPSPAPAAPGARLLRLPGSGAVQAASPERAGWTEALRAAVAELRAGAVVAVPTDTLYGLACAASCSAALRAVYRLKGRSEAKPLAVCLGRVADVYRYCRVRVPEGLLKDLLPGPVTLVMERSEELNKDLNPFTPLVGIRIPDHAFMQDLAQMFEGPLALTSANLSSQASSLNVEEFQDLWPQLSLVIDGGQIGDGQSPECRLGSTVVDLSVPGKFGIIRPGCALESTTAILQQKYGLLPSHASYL
UniProt Q9Y4E6, sequence (Q9Y4E6 whole entry, looked up): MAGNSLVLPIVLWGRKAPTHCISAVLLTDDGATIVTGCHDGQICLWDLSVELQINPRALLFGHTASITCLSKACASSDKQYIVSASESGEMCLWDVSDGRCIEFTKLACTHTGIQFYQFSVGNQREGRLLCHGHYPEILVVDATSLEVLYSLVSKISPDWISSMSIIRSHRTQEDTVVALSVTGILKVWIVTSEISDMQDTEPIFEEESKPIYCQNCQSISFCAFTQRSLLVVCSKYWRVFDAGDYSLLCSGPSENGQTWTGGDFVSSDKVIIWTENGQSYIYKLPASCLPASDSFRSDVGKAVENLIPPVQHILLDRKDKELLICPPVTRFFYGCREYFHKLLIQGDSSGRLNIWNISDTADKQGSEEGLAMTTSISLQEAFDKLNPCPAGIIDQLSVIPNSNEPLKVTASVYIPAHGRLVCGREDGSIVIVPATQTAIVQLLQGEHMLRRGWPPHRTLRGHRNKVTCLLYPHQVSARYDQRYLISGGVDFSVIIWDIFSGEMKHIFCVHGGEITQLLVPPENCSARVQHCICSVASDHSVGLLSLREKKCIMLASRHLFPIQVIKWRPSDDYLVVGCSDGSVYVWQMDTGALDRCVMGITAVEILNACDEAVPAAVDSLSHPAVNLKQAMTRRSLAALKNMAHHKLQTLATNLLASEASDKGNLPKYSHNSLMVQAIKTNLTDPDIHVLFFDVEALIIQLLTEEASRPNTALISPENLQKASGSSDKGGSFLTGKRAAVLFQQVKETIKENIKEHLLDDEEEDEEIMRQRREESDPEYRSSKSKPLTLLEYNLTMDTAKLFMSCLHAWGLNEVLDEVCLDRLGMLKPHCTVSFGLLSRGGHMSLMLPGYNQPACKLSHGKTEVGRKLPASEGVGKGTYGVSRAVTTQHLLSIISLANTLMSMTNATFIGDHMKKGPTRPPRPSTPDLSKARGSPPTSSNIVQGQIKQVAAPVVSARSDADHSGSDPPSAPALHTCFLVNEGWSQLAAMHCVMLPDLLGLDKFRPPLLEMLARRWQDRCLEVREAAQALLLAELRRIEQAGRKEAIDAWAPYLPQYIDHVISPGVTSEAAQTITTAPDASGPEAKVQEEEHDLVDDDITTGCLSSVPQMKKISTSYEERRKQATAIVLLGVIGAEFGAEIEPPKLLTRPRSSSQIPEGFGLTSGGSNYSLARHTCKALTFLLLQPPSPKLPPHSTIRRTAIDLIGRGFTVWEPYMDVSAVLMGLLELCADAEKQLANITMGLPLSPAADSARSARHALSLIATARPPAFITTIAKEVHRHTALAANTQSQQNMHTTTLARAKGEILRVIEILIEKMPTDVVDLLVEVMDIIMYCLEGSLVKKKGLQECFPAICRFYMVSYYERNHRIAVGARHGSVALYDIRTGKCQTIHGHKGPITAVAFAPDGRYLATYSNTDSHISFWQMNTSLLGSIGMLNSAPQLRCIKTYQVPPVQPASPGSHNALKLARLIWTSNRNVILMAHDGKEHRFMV
UniProt Q5VZL5, sequence (Q5VZL5 whole entry, looked up): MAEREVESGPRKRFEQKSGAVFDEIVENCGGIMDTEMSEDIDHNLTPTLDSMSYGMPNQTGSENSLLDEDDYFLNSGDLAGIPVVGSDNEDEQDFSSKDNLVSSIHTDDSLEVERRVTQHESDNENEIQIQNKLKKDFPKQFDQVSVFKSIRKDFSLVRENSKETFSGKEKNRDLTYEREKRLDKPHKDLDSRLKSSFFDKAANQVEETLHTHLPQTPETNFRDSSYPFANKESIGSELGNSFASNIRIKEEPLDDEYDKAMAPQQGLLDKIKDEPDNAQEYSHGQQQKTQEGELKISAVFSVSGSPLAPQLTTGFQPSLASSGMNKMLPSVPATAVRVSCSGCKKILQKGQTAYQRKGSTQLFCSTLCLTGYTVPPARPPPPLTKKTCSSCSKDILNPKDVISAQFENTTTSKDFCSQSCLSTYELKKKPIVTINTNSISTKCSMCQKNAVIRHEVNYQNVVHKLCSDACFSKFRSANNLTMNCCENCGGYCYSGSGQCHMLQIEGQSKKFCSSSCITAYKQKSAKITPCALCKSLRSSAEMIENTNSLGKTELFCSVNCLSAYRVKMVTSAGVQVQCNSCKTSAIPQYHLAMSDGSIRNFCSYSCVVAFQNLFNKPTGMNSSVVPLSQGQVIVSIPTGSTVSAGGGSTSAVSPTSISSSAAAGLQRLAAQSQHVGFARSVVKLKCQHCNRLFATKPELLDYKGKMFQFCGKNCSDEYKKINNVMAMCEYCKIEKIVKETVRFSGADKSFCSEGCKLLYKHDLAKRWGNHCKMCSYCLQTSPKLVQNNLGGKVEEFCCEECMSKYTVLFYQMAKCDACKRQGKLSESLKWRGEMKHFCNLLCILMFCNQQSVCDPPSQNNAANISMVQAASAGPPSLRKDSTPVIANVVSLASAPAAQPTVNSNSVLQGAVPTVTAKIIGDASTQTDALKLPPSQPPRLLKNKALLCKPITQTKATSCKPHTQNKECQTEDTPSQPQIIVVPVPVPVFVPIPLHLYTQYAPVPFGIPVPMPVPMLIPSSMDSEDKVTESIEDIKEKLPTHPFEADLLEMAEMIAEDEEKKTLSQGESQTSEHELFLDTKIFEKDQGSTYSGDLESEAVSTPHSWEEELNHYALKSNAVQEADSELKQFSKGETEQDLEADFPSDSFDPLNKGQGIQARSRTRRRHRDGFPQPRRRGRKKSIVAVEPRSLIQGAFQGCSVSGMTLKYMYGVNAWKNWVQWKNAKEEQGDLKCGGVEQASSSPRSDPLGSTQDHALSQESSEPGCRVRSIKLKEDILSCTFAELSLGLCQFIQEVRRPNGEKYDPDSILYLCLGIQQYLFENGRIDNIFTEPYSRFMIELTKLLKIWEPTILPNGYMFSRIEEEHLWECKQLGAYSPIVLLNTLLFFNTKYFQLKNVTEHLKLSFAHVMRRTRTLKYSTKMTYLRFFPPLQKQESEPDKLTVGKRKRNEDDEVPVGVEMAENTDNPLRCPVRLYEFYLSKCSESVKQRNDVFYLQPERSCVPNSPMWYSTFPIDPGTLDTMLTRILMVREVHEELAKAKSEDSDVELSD
UniProt Q9NZ43, sequence (Q9NZ43 whole entry, looked up): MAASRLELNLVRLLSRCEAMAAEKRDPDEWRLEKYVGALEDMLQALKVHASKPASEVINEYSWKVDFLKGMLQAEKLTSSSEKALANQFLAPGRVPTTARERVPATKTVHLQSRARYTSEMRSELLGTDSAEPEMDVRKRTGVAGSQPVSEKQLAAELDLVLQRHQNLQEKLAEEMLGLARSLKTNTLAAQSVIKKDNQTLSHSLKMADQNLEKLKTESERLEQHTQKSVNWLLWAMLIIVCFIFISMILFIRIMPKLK
UniProt A4D1P6, sequence (A4D1P6 whole entry, looked up): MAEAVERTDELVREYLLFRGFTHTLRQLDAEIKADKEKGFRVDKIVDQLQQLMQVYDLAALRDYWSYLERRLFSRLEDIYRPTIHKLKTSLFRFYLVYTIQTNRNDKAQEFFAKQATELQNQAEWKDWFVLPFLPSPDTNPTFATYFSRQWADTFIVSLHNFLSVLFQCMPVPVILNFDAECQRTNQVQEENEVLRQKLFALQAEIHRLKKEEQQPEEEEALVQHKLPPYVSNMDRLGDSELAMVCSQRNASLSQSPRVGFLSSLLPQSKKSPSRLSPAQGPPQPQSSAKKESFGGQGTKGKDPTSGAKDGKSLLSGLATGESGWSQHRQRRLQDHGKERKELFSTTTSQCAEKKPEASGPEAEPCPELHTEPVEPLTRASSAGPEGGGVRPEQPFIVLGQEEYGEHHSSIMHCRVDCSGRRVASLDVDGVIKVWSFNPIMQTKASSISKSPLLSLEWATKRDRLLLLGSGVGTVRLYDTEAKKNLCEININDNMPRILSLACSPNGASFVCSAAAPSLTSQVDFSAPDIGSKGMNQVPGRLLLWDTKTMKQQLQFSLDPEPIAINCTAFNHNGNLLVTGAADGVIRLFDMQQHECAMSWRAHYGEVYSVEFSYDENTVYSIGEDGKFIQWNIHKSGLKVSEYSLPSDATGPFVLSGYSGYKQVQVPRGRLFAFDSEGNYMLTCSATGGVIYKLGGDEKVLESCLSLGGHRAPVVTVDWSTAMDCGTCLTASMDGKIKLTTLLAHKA
UniProt Q9NWK9, sequence (Q9NWK9 whole entry, looked up): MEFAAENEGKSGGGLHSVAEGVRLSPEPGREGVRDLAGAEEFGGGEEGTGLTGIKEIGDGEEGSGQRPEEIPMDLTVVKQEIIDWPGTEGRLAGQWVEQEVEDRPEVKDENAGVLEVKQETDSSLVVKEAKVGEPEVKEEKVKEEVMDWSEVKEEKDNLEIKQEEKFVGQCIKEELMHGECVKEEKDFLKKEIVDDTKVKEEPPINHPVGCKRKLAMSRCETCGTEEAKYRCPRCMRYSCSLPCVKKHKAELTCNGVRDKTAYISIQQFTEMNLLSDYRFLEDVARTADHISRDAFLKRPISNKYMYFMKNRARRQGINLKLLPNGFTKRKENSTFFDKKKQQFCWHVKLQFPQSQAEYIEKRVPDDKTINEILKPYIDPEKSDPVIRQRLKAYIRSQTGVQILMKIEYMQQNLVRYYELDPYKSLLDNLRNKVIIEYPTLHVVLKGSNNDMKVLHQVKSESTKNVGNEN
UniProt O00258, sequence (O00258 whole entry, looked up): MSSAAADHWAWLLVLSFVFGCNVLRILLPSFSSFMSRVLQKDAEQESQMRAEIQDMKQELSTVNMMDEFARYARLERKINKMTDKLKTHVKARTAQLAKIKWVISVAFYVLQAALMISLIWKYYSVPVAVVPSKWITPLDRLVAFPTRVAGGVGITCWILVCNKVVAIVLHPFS

log2 fold change, inactive:
UPF3B (UniProt Q9BZI7) 0.011
YWHAQ (UniProt P27348) 0.023
ZNF609 (UniProt O15014) 0.074
WRB (UniProt O00258) 0.044
VPS72 (UniProt Q15906) -0.02
YTHDC2 (UniProt Q9H6S0) -0.008
WDR77 (UniProt Q9BQA1) 0.012
ZC3HC1 (UniProt Q86WB0) 0.034
ZNF217 (UniProt O75362) -0.004
USP10 isoform 2 (UniProt Q14694) 0.021
ZMYM4 (UniProt Q5VZL5) 0.188
USP16 (UniProt Q9Y5T5) 0.008
VPS54 (UniProt Q9P1Q0) 0.013
ZDHHC18 (UniProt Q9NUE0) -0.044
YRDC (UniProt Q86U90) 0.043
WRNIP1 (UniProt Q96S55) -0.044
ZMYM2 (UniProt Q9UBW7) -0.021
YDJC (UniProt A8MPS7) 0.014
ZFYVE19 (UniProt Q96K21) 0.008
WDR7 (UniProt Q9Y4E6) 0.026
WDR91 (UniProt A4D1P6) -0.056
ZNHIT6 (UniProt Q9NWK9) 0.086
UTP18 (UniProt Q9Y5J1) -0.049
USE1 (UniProt Q9NZ43) 0.015
XPO5 (UniProt Q9HAV4) -0.019
ZC3H13 (UniProt Q5T200) -0.028
VPS18 (UniProt Q9P253) -0.008
USP48 (UniProt Q86UV5) 0.054
UTP3 (UniProt Q9NQZ2) 0.089
WAC (UniProt Q9BTA9) 0.007
VASP (UniProt P50552) -0.003

These targets were tested with COC(=O)N[C@@H](C)CNc1nccc(-c2cn(C(C)C)nc2-c2cc(Cl)cc(NS(C)(=O)=O)c2F)n1 [encorafenib] in the same assay as above.
Procedure, shortened: as §1

log2 fold change, inactive:
UPF3B (UniProt Q9BZI7) 0.011
YWHAQ (UniProt P27348) -0.025
ZNF609 (UniProt O15014) 0.002
WRB (UniProt O00258) -0.067
VPS72 (UniProt Q15906) -0.016
YTHDC2 (UniProt Q9H6S0) 0.04
WDR77 (UniProt Q9BQA1) 0.055
ZC3HC1 (UniProt Q86WB0) -0.001
ZNF217 (UniProt O75362) -0.06
USP10 isoform 2 (UniProt Q14694) 0.019
ZMYM4 (UniProt Q5VZL5) 0.063
USP16 (UniProt Q9Y5T5) 0.059
VPS54 (UniProt Q9P1Q0) -0.001
ZDHHC18 (UniProt Q9NUE0) -0.038
YRDC (UniProt Q86U90) 0.003
WRNIP1 (UniProt Q96S55) 0.024
ZMYM2 (UniProt Q9UBW7) -0.214
YDJC (UniProt A8MPS7) -0.025
ZFYVE19 (UniProt Q96K21) -0.001
WDR7 (UniProt Q9Y4E6) 0.092
WDR91 (UniProt A4D1P6) 0.026
ZNHIT6 (UniProt Q9NWK9) 0.037
UTP18 (UniProt Q9Y5J1) -0.028
USE1 (UniProt Q9NZ43) 0.067
XPO5 (UniProt Q9HAV4) 0.021
ZC3H13 (UniProt Q5T200) -0.069
VPS18 (UniProt Q9P253) 0.019
USP48 (UniProt Q86UV5) -0.016
UTP3 (UniProt Q9NQZ2) 0.05
WAC (UniProt Q9BTA9) -0.006
VASP (UniProt P50552) -0.033
